# Data reported in PubChem BioAssay (EPA / NIEHS).
# Inconclusive results are not listed. The source made the active and inactive calls. Rule for the calls, unless noted: active = hit-call score of the fitted dose curve at least 0.9, where 1 is the maximum; inactive = score below 0.9.
# Experiment: ACEA_ER_80hr: ACEA Biosciences xCELLigence Real-Time Cell Analysis on Estrogen Receptor Agonism for Proliferation (AID 2282667; active = hit-call score of the fitted dose curve at least 0.9, where 1 is the maximum)
# Conditions: T47D proliferation, impedance (xCELLigence), 80 h
# Outline: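 T47D human breast cells were seeded on electrode plates, monitored overnight, then exposed continuously to compounds in eight-point 1:4 dilutions from 100 uM (max 0.5% DMSO). Impedance-based growth was read at 80 h, fitted upward relative to DMSO.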
row,Structure (SMILES),outcome
1,O=C(O)c1ccc2c(c1)C(=O)OC2=O,inactive
2,CC(C)(c1ccccc1)c1ccc(Nc2ccc(C(C)(C)c3ccccc3)cc2)cc1,inactive
3,CCCC(C)C(=O)OCC (centres undefined),inactive
4,NC(=O)Nc1ccccc1,inactive
5,CC1=CCC(C(C)C)C=C1 (centres undefined),inactive
6,CCN(CC)c1cccc(C)c1,inactive
7,CC(=O)OC/C=C(/C)CCC=C(C)C,inactive
8,O=C(O)c1cc(O)c2ccccc2c1O,inactive

# Experiment: ATG_CRE_CIS: Attagene CIS-FACTORIAL HepG2 Assay for human cAMP Responsive Element (CRE) binding protein 3 (AID 2282926)
# Conditions: HepG2 CRE cis-reporter, Attagene multiplexed mRNA; actives raise or lower the signal
# Outline: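 Capillary electrophoresis of 6-FAM-labelled, HpaI-digested PCR products quantified reporter transcripts. These came from HepG2 transiently transfected with cis-element reporters and exposed to test chemicals for 24 hours, with DMSO defining baseline activity.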
Structure (SMILES),outcome,AC50
O=S(=O)(O)c1ccc(N=Nc2c(O)ccc3ccccc23)cc1,inactive,
CC1(C)[C@@H]2CC[C@@]1(C)C(=O)C2,inactive,
Cc1ccc(C)c(OCCCC(C)(C)C(=O)O)c1,inactive,
COc1ccc(C(=O)/C(Br)=C\C(=O)O)cc1,inactive,
C/C=C/C=C/CCCCCCCO,inactive,
CCCCCCCCCCCC(C)=O,inactive,
CC(=O)OCC=C(C)C,inactive,
CCCC=C(C=O)CC,inactive,
CCc1cccc(C)c1N,inactive,
CCCCCCCCCCCCC,inactive,
COCC(=O)O,inactive,
CCC1COC(=O)O1 (centres undefined),inactive,
CCCC1CCCC(=O)O1 (centres undefined),inactive,
C[Si](C)(C)N[Si](C)(C)C,inactive,
CCCC(CC)c1ccccc1 (centres undefined),inactive,
CC(=O)OC1CCCCC1,inactive,
CCCCCC(=O)OCC,inactive,
CC1CC(=O)CC(C)(C)C1 (centres undefined),inactive,
CC(C)(C)NC(=O)[C@H]1CC[C@H]2[C@@H]3CC[C@H]4NC(=O)C=C[C@]4(C)[C@H]3CC[C@]12C,inactive,
CCC1(C)C(=O)N(Cl)C(=O)N1Cl (centres undefined),,27.6 µM (active)
CC/C=C\CCOC(=O)c1ccccc1O,inactive,
